Source: PubChem BioAssay (NCI)
About 79,000 compounds went through this panel and 15% of them were active in at least one assay; those are over-represented in the sample as a whole. Values without a mark were called inactive. Active and inactive are the calls of the source. Cut-off read from the data, not from the text of the source: active = growth inhibition above about 70%; inactive = the rest.

Experiments:
[1] = NCI Yeast Anticancer Drug Screen. Data for the rad50 strain (AID 155);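 note: 0% = growth of vehicle-only cultures of the same strain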; details: S. cerevisiae rad50 strain growth inhibition, active compounds read high
Summary of the method: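 Readout: growth inhibition relative to vehicle-treated cultures. Compound exposure was carried out in a genetically defined yeast strain deficient in DNA damage repair.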

[2] = NCI Yeast Anticancer Drug Screen. Data for the mec2-1 strain (AID 157); details: S. cerevisiae mec2-1 strain, active compounds read high
Summary of the method: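 Vehicle-treated cultures served as reference for growth inhibition of compound-exposed mec2-1 yeast.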

[3] = NCI Yeast Anticancer Drug Screen. Data for the sgs1 mgt1 strain (AID 161);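 note: 0% = growth of cultures given vehicle only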; details: S. cerevisiae sgs1 mgt1 strain, active compounds read high
Summary of the method: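 Test agents were incubated with a DNA-repair-mutant yeast strain. Growth was then read and compared against vehicle-treated controls.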

[4] = NCI Yeast Anticancer Drug Screen. Data for the cln2 rad14 strain (AID 165);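 note: 0% = growth equal to vehicle treated cultures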; details: S. cerevisiae cln2 rad14 strain, active compounds read high
Summary of the method: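 Each compound was tested on cln2 rad14 yeast. Inhibition of growth was calculated against vehicle-exposed controls.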

[5] = NCI Yeast Anticancer Drug Screen. Data for the bub3 strain (AID 167); details: S. cerevisiae bub3 mutant strain, active compounds read high
Summary of the method: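 Readout: yeast growth inhibition, expressed relative to vehicle-only wells. The test organism is a mutant strain from a panel with lesions in DNA repair or checkpoint genes.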

[6] = NCI Yeast Anticancer Drug Screen. Data for the mlh1 rad18 strain (AID 175); details: S. cerevisiae mlh1 rad18 strain growth inhibition, active compounds read high
Summary of the method: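 Vehicle-treated cultures served as the reference for growth inhibition in a yeast strain carrying DNA damage repair alterations exposed to each compound.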

[7] = at 5.0 µM (retest, dose inferred, filed as 0.5)
[8] = at 50.0 µM (retest, dose inferred, filed as 5.0)

| SMILES | growth inhibition [1, 7] | growth inhibition [1, 8] | growth inhibition ([1]; at 50.0 µM) | growth inhibition [2, 7] [%] | growth inhibition [2, 8] | growth inhibition ([2]; at 50.0 µM) | growth inhibition [3, 7] [%] | growth inhibition [3, 8] | growth inhibition ([3]; at 50.0 µM) | growth inhibition [4, 7] [%] | growth inhibition [4, 8] | growth inhibition ([4]; at 50.0 µM) | growth inhibition [5, 7] | growth inhibition [5, 8] | growth inhibition ([5]; at 50.0 µM) | growth inhibition [6, 7] | growth inhibition [6, 8] | growth inhibition ([6]; at 50.0 µM) |
| --- | --- | --- | --- | --- | --- | --- | --- | --- | --- | --- | --- | --- | --- | --- | --- | --- | --- | --- |
| OC1(c2ccc(Br)cc2)C2CCCCC2C2CCCCC21 (configuration not stated) | 36% | 92% (active) | 98% (active) | 7 | 95% (active) | 98.5% (active) | 18 | 95% (active) | 98.3% (active) | -4 | 92% (active) | 97.7% (active) | 7% | 93% (active) | 98.4% (active) | 10% | 95% (active) | 98.2% (active) |
| COC1OC2=CCC3C(=O)NC(=O)C3C2[C@H](OCc2ccccc2)C1OCc1ccccc1 (some centres not stated) | 11% | 99% (active) | 98.4% (active) | -13 | 99% (active) | 99.7% (active) | 11 | 99% (active) | 98.8% (active) | 0 | 99% (active) | 93.5% (active) | 2% | 97% (active) | 98.8% (active) | 4% | 98% (active) | 98.9% (active) |
| Cc1cc(C)n2nc(N)c(C#N)c2c1C#N | -2% | 1% | 17.2% | 1 | 0% | 7.85% | 2 | 8% | 0.85% | -2 | 2% | 11.7% | -1% | -3% | 47.7% | -1% | 7% | 62% |
| CCCOC(=O)C#CC(=O)OCCC | 37% | 96% (active) | 94.6% (active) | 29 | 99% (active) | 63% | 43 | 99% (active) | 48.8% | 21 | 99% (active) | 93.6% (active) | 25% | 99% (active) | 7.3% | 69% | 99% (active) | 74.6% (active) |
| CC(=O)NNc1ccc(Cl)cc1[N+](=O)[O-] | 18% | 30% | 51% | -5 | 26% | 25.3% | -6 | 20% | 12.1% | 5 | 4% | 44.1% | 3% | 19% | 77.3% (active) | 28% | 69% | 91% (active) |
| CCCCCCCCCCCCCCCC(=O)N(CCCN(CC)CC)C(C)CCCN(CC)CC (configuration not stated) | 90% (active) | 98% (active) | 60.1% | 28 | 99% (active) | 71.9% (active) | 51 | 99% (active) | 44.9% | 36 | 99% (active) | 76.4% (active) | 53% | 99% (active) | 19.6% | 85% (active) | 97% (active) | 17.7% |
| O=C1c2ccccc2C(=O)c2c(/C=C\N3CCCCC3)ccnc21 | 40% | 86% (active) | 87.7% (active) | 27 | 60% | 92.4% (active) | 40 | 99% (active) | 92.6% (active) | 38 | 95% (active) | 90.7% (active) | 48% | 98% (active) | 92.3% (active) | 37% | 84% (active) | 90.6% (active) |
| CCOC(=O)C1C(c2cccc(OC)c2O)c2cc3c(cc2OC1(C)N1CCCC1)OCO3 (configuration not stated) | -3% | 21% | 31.2% | 1 | 15% | 16.4% | -2 | 39% | 34.5% | -5 | -4% | 2.55% | 1% | 25% | 24.9% | -4% | 27% | 50.5% |
| C1=Nc2ccccc2/C1=C/c1ccccc1 | 10% | 22% | 72.9% (active) | -9 | 20% | 48.8% | -13 | 19% | 49.7% | 27 | 26% | 40% | 9% | 38% | 64.4% | 2% | 50% | 52.1% |
| O=C(O)c1ccc(CSc2ccc(Cl)cc2)cc1 | -4% | 0% | 52% | -2 | 19% | 10.4% | 11 | 36% | 51.3% | -7 | -15% | 36.7% | -6% | 39% | 18.7% | 0% | 17% | 71.3% (active) |
| C1CCC(C2CCC(N3CCCCC3)CC2)CC1 (configuration not stated) | 60% | 78% (active) | 85% (active) | 45 | 77% (active) | 51.4% | 58 | 86% (active) | 82.3% (active) | 63 | 62% | 75.6% (active) | 63% | 84% (active) | 72.8% (active) | 67% | 87% (active) | 79.4% (active) |
| C=C(CN(C)C)C(=O)c1ccc(C)cc1C | 34% | 99% (active) | 99.4% (active) | 18 | 99% (active) | 99.5% (active) | 64 | 99% (active) | 99.4% (active) | 24 | 99% (active) | 99.3% (active) | 77% (active) | 99% (active) | 56% | 74% (active) | 99% (active) | 99.2% (active) |
| CCN(CC)CCO/N=C1\CC[C@H]2[C@@H]3CCc4cc(OC)ccc4[C@H]3CC[C@]12C | 31% | 99% (active) | 89.1% (active) | 27 | 98% (active) | 92.2% (active) | 58 | 98% (active) | 91.3% (active) | 67 | 98% (active) | 89% (active) | 66% | 98% (active) | 90.7% (active) | 34% | 99% (active) | 89.7% (active) |
| O=C(O)c1ccc(OCc2ccccc2)c(Cl)c1 | 16% | 36% | 52.8% | 22 | 44% | 25.5% | 11 | 38% | 30.9% | -8 | 39% | 54.2% | 3% | 17% | 38.2% | 12% | 47% | 59.1% |
| CS[C@H]1CC[C@H]2[C@@H]3CCc4cc(O)ccc4[C@H]3CC[C@]12C | 0% | 73% (active) | 71.6% (active) | 2 | 66% | 61.8% | 0 | 71% (active) | 63.4% | 7 | 85% (active) | 87.6% (active) | 12% | 81% (active) | 82.8% (active) | -8% | 75% (active) | 85.8% (active) |
| CC1(C)OC2COC3(CNO)OC(C)(C)OC3C2O1 (configuration not stated) | 0% | -4% | 22.5% | -1 | 1% | 32.6% | -7 | -2% | 83.1% (active) | -5 | 8% | 25.1% | 3% | 5% | 63.9% | -10% | -2% | 69.7% |
| CCOC(=O)N1CCN(C=S)CC1 | -8% | 6% | 31.1% | 0 | -7% | -23.3% | -5 | -17% | 57.7% | 17 | 31% | 15.8% | 8% | 31% | 24% | -5% | -1% | 38.2% |
| O=[N+]([O-])c1ccc(O)c(C=Nc2ccccc2)c1 | -114% | 31% | 74.3% (active) | -50 | -21% | 69.5% | -51 | 0% | 64% | -57 | -6% | 79.5% (active) | -71% | -41% | 54.6% | -96% | -16% | 82.8% (active) |
| Cc1cc(S(=O)(=O)Nc2n[nH]c(-c3ccccn3)n2)c(S)cc1Cl | -10% | 92% (active) | 73.8% (active) | 27 | 84% (active) | 53.8% | 18 | 88% (active) | 55% | -4 | 85% (active) | 49% | -29% | 93% (active) | 69.3% | 0% | 88% (active) | 56% |
